Compounds without any hit were thinned out: in the full panel of roughly 83,000, 20% have a hit.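 Results are percent growth after 48 hours of single-concentration exposure. 100 means growth as in untreated cells, lower positive values show inhibition; negative values down to -100 show cell death.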 Unmarked numbers belong to inactive results. Calls of active or inactive are those of the source. The calls were made as follows: active = growth percent below 10; inactive = the rest.
Legend:
Assay in all cases: NCI-60 one-dose screen, 48 h (100 = growth as untreated, 0 = no growth, -100 = all killed)
Details in all cases: 10 µM unless noted
[1] = system: SR leukemia
[2] = system: RPMI-8226 leukemia
[3] = system: OVCAR-5 ovarian
[4] = system: OVCAR-4 ovarian
[5] = system: SK-OV-3 ovarian
[6] = system: IGROV1 ovarian
[7] = system: OVCAR-3 ovarian
[8] = system: HS 578T breast
[9] = system: NCI/ADR-RES ovarian

In the case of `O=[N+]([O-])c1ccc2[nH]cc(-c3c4ccccc4cc4[nH]c5ccc([N+](=O)[O-])cc5c34)c2c1`, the growth [1] is reported as 10.2%, the growth [2] is reported as 11.6% and the growth [3] is reported as 67.8%. It also gave a growth [4] of 26.7%, a growth [5] of 64.4% and a growth [6] of 18.7%. The growth [7] was -7.76% (active), the growth [8] was 30.4% and the growth [9] was 8.13% (active).
`CN1C(=O)C(C2=NN(C=O)C(c3ccc(F)cc3)C2)C(=O)N(C)C1=O` (stereo not given) was tested, and the growth [1] was 101%, the growth [2] was 95.8% and the growth [3] was 97.1%. It also gave a growth [4] of 102%, a growth [5] of 94.6% and a growth [6] of 104%. For the same compound, the growth [7] was 99.9% and the growth [9] was 99.2%.
With `CCSc1nc(-c2ccco2)n2nc(-c3ccco3)cc2n1` the growth [1] was 93%, the growth [2] was 52.8% and the growth [3] was 110%. For the same compound, the growth [4] was 65.9%, the growth [5] was 101% and the growth [6] was 82.9%. For the same compound, the growth [7] was 105%, the growth [8] was 96.2% and the growth [9] was 95.3%.
Compound `N=C1c2nc3n(c2C(=O)c2nc4n(c21)CCCCC4)CCCCC3` has a growth [1] of 91.8%, a growth [2] of 99.1% and a growth [3] of 123%. The growth [4] was 93.2%, the growth [5] was 107% and the growth [6] was 130%. For the same compound, the growth [7] was 111%, the growth [8] was 112% and the growth [9] was 110%.
`COc1cc(OC)c2c(c1Cl)O[C@]1(C2=O)C(OCc2ccccc2)=CC(=O)C[C@H]1C` was tested, and the growth [1] was 7.41% (active), the growth [2] was -4.76% (active) and the growth [3] was 17.2%. The growth [4] was 39.2%, the growth [5] was 10.2% and the growth [7] was -23.5% (active). For the same compound, the growth [8] was 18.7% and the growth [9] was 7.55% (active).
With `O=C(Nc1nc(-c2ccc(Cl)cc2)cs1)c1cc(-c2ccc(Br)cc2)nc2ccc(Cl)cc12` the growth [1] was 15.4%, the growth [2] was 16.1% and the growth [3] was 106%. The growth [4] was 47.3%, the growth [5] was 86.6% and the growth [6] was 30.8%. For the same compound, the growth [7] was 10%, the growth [8] was 49.4% and the growth [9] was 8.07% (active).
In the case of `N#Cc1ncc(-c2ccc(C(F)(F)F)cc2)c(NC2CCCCCC2)n1`, the growth [1] is reported as 52.6%, the growth [2] is reported as -5.45% (active) and the growth [3] is reported as 38.8%. The growth [4] was 12.6%, the growth [5] was 73.6% and the growth [6] was 32.5%. For the same compound, the growth [7] was 1.17% (active), the growth [8] was 46.5% and the growth [9] was 69.8%.
Compound `COc1ccc2c(c1)C(=Nc1cc(OC)c(OC)c(OC)c1)C(=O)N2` has a growth [1] of 75.4%, a growth [2] of 65.9% and a growth [3] of 99.5%. The growth [4] was 111%, the growth [5] was 97.4% and the growth [6] was 94.1%. For the same compound, the growth [7] was 72.4% and the growth [9] was 103%.
`CCSc1ncc(Br)c(Sc2nc(N)nc3nc[nH]c23)n1` showed a growth [1] of 19.4%, a growth [2] of 26.1% and a growth [3] of 72.3%. It also gave a growth [4] of 58.4%, a growth [5] of 18.5% and a growth [6] of 89.4%. It also gave a growth [7] of 75.2%, a growth [8] of 89.9% and a growth [9] of 33.4%.
For `CN1CCN(CCCOc2ccc3ncnc(Nc4ccc(OCc5cccc(F)c5)c(Cl)c4)c3c2)CC1`, the growth [1] was -6.49% (active), the growth [2] was -24.6% (active) and the growth [3] was -59.4% (active). For the same compound, the growth [4] was -19.9% (active), the growth [5] was 12.4% and the growth [6] was -34.9% (active). For the same compound, the growth [7] was -6.29% (active), the growth [8] was -19.3% (active) and the growth [9] was 18.3%.
For `c1ccc(Nc2ccc(Nc3nc(-c4ccccc4)nc4ccccc34)cc2)cc1`, the growth [1] was 52.1%, the growth [2] was 48.9% and the growth [3] was 81.5%. The growth [4] was 94.1%, the growth [5] was 107% and the growth [6] was 96.7%. It also gave a growth [7] of 101%, a growth [8] of 92.9% and a growth [9] of 79%.
With `O=C1Nc2ccc(Cl)cc2/C1=C/c1cccs1` the growth [1] was 99.4%, the growth [2] was 100% and the growth [3] was 110%. It also gave a growth [4] of 35.9%, a growth [5] of 93.6% and a growth [6] of 65.1%. The growth [7] was 87.8%, the growth [8] was 96.2% and the growth [9] was 92.8%.
`Nc1ccn(C2O[C@H](CO)[C@@H](O)[C@@H]2O)c(=O)n1` (stereo not given in full) was tested, and the growth [1] was 9.93% (active), the growth [2] was 64.4% and the growth [3] was 70.1%. For the same compound, the growth [4] was 83.4%, the growth [5] was 55.6% and the growth [6] was 51.9%. The growth [7] was 67.6%, the growth [8] was 107% and the growth [9] was 34.6%.
`COc1cc(/C(Cl)=C/C=C/C(=O)c2c(C)[n+]([O-])c3ccc(Cl)cc3[n+]2[O-])cc(OC)c1OC` was tested, and the growth [1] was 2.04% (active), the growth [2] was 19% and the growth [3] was 81.8%. The growth [4] was 34.1%, the growth [5] was 69.5% and the growth [6] was 37.2%. For the same compound, the growth [7] was 33.7%, the growth [8] was 17.4% and the growth [9] was 31.1%.
In the case of `O=C(COc1ccc(/C=C2\Oc3ccc4ccccc4c3C2=O)cc1)c1ccc(Cl)cc1`, the growth [1] is reported as 26.8%, the growth [2] is reported as 62.1% and the growth [3] is reported as 113%. The growth [4] was 94.6%, the growth [5] was 104% and the growth [7] was 127%. The growth [8] was 91.7% and the growth [9] was 107%.
`COc1cc(/C=C/C(=O)C(C(=O)/C=C/c2ccc(OC(=O)CCNC34CC5CC(CC(C5)C3)C4)c(OC)c2)C(=O)CCNC23CC4CC(CC(C4)C2)C3)ccc1OC(=O)CCNC12CC3CC(CC(C3)C1)C2` (stereo not given) was tested, and the growth [1] was -48.6% (active), the growth [2] was -51.6% (active) and the growth [3] was 37.8%. The growth [4] was 25.8%, the growth [5] was 42.8% and the growth [7] was 14.9%. For the same compound, the growth [8] was 6.55% (active) and the growth [9] was 41.7%.
`COc1ccc(-c2c3c(N)nc(-c4ccncc4)nc3nc3c2c(C)nn3-c2ccccc2)cc1` showed a growth [1] of 17.1%, a growth [2] of 84.3% and a growth [3] of 64.7%. For the same compound, the growth [4] was 11.4%, the growth [5] was 53.4% and the growth [6] was 77%. The growth [7] was 22.4%, the growth [8] was 71.2% and the growth [9] was 74.5%.
For `Cc1ccc(C(NC(=O)c2ccccc2)c2ccc3cccnc3c2O)cc1` (stereo not given), the growth [1] was 11%, the growth [2] was 14.9% and the growth [3] was 44.8%. It also gave a growth [4] of 19.8%, a growth [5] of 19.3% and a growth [6] of 17.1%. It also gave a growth [7] of 31.5%, a growth [8] of 69.5% and a growth [9] of 14%.
In the case of `COc1cnc2c(c1)C(=O)c1c-2n(CCCn2ccnc2)c(=O)c2cc(F)ccc12`, the growth [1] is reported as -25% (active), the growth [2] is reported as -28.2% (active) and the growth [3] is reported as -30.4% (active). For the same compound, the growth [4] was -0.273% (active), the growth [5] was -22.5% (active) and the growth [6] was 4.03% (active). For the same compound, the growth [7] was -35.5% (active), the growth [8] was 15.5% and the growth [9] was -3.87% (active).
In the case of `OC(c1cc(-c2cccc(Cl)c2)nc2ccccc12)C1CCCCN1` (stereo not given), the growth [1] is reported as -33.8% (active), the growth [2] is reported as -26.8% (active) and the growth [3] is reported as 2.42% (active). The growth [4] was -7.1% (active), the growth [5] was 48.3% and the growth [6] was -61.7% (active). For the same compound, the growth [7] was -13.1% (active), the growth [8] was 34.9% and the growth [9] was -29.4% (active).
Compound `N#Cc1c(-c2ccccc2)cc(-c2ccccc2)n(CC(=O)O)c1=O` has a growth [1] of 25%, a growth [2] of 50.4% and a growth [3] of 94.4%. For the same compound, the growth [4] was 93%, the growth [5] was 99.9% and the growth [6] was 61.4%. For the same compound, the growth [7] was 17.7%, the growth [8] was 51.6% and the growth [9] was 26.2%.
Work on `CN1CCN(c2nc3scc(-c4ccccc4)c3c(=O)[nH]2)CC1` yielded a growth [1] of 94.1%, a growth [2] of 97.4% and a growth [3] of 93%. It also gave a growth [4] of 97.4%, a growth [5] of 103% and a growth [6] of 97.6%. It also gave a growth [7] of 102%, a growth [8] of 100% and a growth [9] of 99.2%.
`CCOC(=O)CCC(=O)O[C@H]1[C@H](O[C@@H]2[C@@H](C)[C@H](O[C@H]3C[C@@](C)(OC)[C@@H](O)[C@H](C)O3)[C@@H](C)C(=O)O[C@H](CC)[C@@](C)(O)[C@H](O)[C@@H](C)C(=O)[C@H](C)C[C@@]2(C)O)O[C@H](C)C[C@@H]1N(C)C` showed a growth [1] of 92%, a growth [2] of 97.2% and a growth [3] of 106%. The growth [4] was 110%, the growth [5] was 113% and the growth [6] was 92.8%. It also gave a growth [7] of 125%, a growth [8] of 113% and a growth [9] of 108%.
For `Cc1cn(C(C=O)OC(C=O)CO)c(=O)[nH]c1=O` (stereo not given), the growth [1] was 93.9%, the growth [2] was 107% and the growth [3] was 111%. The growth [4] was 96.9%, the growth [5] was 103% and the growth [6] was 102%. It also gave a growth [7] of 109%, a growth [8] of 103% and a growth [9] of 107%.
For `COCCCNS(=O)(=O)c1ncnc2nc[nH]c12`, the growth [1] was 108%, the growth [2] was 107% and the growth [3] was 100%. It also gave a growth [4] of 113%, a growth [5] of 121% and a growth [6] of 142%. It also gave a growth [7] of 102%, a growth [8] of 104% and a growth [9] of 99.5%.
`O=C(c1ccc(Cl)cc1)c1ccc(Cl)cc1` gave a growth [1] of 93.3%, a growth [2] of 115% and a growth [3] of 88.7%. The growth [4] was 92.4%, the growth [5] was 114% and the growth [6] was 124%. The growth [7] was 105%, the growth [8] was 130% and the growth [9] was 103%.
For `Cc1ncc(C(=O)Nc2ccc(CN3CCN(C)CC3)c(C(F)(F)F)c2)cc1C#Cc1cncc2ncccc12`, the growth [1] was -13.2% (active), the growth [2] was 49.7% and the growth [3] was 69%. It also gave a growth [4] of 51.7%, a growth [5] of 68.4% and a growth [6] of 24.9%. It also gave a growth [7] of 83%, a growth [8] of 47.9% and a growth [9] of 86.8%.
For `O=C1/C(=C/c2ccccc2O)C(=S)SN1Cc1ccco1`, the growth [1] was -9.87% (active), the growth [2] was 66.8% and the growth [3] was 102%. It also gave a growth [4] of 105%, a growth [5] of 98.8% and a growth [6] of 93.4%. It also gave a growth [7] of 111%, a growth [8] of 104% and a growth [9] of 110%.
In the case of `NS(=O)(=O)N(c1cc(C(F)(F)F)cc(C(F)(F)F)c1)C1CCN(Cc2ccc(C(F)(F)F)cc2)CC1`, the growth [1] is reported as -6.79% (active), the growth [2] is reported as 31.7% and the growth [3] is reported as 38.6%. The growth [4] was 31.6%, the growth [5] was 4.55% (active) and the growth [6] was 21.7%. It also gave a growth [7] of 15%, a growth [8] of 25.2% and a growth [9] of 58.2%.
Work on `COc1cc(-c2nc3nc4sc(C)c(C)c4c(=O)n3[nH]2)cc(OC)c1OC` yielded a growth [1] of 30.7%, a growth [2] of 74.3% and a growth [3] of 96.4%. The growth [4] was 93.5%, the growth [5] was 92% and the growth [6] was 66.6%. For the same compound, the growth [7] was 93.1%, the growth [8] was 87.7% and the growth [9] was 70.8%.

Source: PubChem BioAssay (NCI)
